Experiment [1] is described as follows: qHTS assay for small molecules that induce genotoxicity in human embryonic kidney cells expressing luciferase-tagged ATAD5 (AID 651632). Note: nearly all actives have a fitted effect of over 15% in size. Summed up: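 DMSO vehicle served as the control. HEK293T reporter cells, 16 hr at 37C, then 30 min Amplite at room temperature; ATAD5 induction is measured as luciferase activity.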
In general terms: Quantitative high-throughput screening tests each substance at several concentrations.

Experiment [2] can be described thus: qHTS assay for small molecule agonists of the p53 signaling pathway - cell viability (AID 651633; calls by dose curve; note: nearly all actives have a fitted effect of over 30% in size; note: potency is the fitted concentration of half-maximal effect). Summed up:
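p53RE-bla cells, seeded at 4,000 per well and rested 5 h at 37 C/5% CO2, received compounds in DMSO for 16 h at 37 C. CellTiter-Glo was then added, and luminescence was read after 30 min at room temperature to gauge cytotoxicity.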

The nature of experiment [3]: qHTS assay for small molecules that induce genotoxicity in human embryonic kidney cells expressing luciferase-tagged ATAD5 - cell viability (AID 651634; calls by dose curve; note: nearly all actives have a fitted effect of over 25% in size; note: potency is the fitted concentration of half-maximal effect). The method in brief: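 Here HEK293T cells with the ATAD5 luciferase reporter are incubated with test compounds for 15.5 hr, and cytotoxicity is then gauged by measuring protease activity in live cells using fluorescence.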

Experiment [4] is described as follows: qHTS assay for small molecule disruptors of the mitochondrial membrane potential - cell viability (AID 720634; calls by dose curve; note: nearly all actives have a fitted effect of over 20% in size; note: potency is the fitted concentration of half-maximal effect). Summed up:
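Viability of HepG2 cells is scored from ATP content by luminescence; cells are exposed to compound for 1 hr at 37 C and 5% CO2, then dosed with m-MPI dye before the CellTiter-Glo reagent.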

Experiment [5] is described as follows: qHTS assay for small molecule disruptors of the mitochondrial membrane potential (AID 720635). Note: potency is the fitted concentration of half-maximal effect. Summed up: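 HepG2 cells (2,000/well) attached overnight at 37C, then took compound for 1 hr at 37C, 5% CO2. Mito-MPS dye was added for 30 min; fluorescence was read at 490/535 nm (monomers) and 540/590 nm (aggregates).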
Experiment [6] in a line: qHTS assay to test for compound auto fluorescence at 590 nm (red) in HepG2 cells (AID 720674). The method in brief:
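Intrinsic compound fluorescence in the red window (Ex/Em 540/590 nm) is measured in attached HepG2 cells exposed for 1 hr, DMSO vehicle as baseline, benchmarked to Rose Bengal sodium.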

A short description of experiment [7]: qHTS assay to test for compound auto fluorescence at 535 nm (green) in HepG2 cells (AID 720675).
Experiment [8] in a line: qHTS assay to test for compound auto fluorescence at 460 nm (blue) in HEK293 cells (AID 720678). Note: potency is the fitted concentration of half-maximal effect. The method in brief:
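HEK293 cells (2,000 per well, medium with 10% dialyzed FBS) attached for 4-5 hr at 37C, then received compound and stood overnight at 37C, 5% CO2. Blue fluorescence was read at Ex/Em 405/460 nm and expressed relative to triamterene.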

Experiment [9] is described as follows: qHTS assay to test for compound auto fluorescence at 590 nm (red) in HEK293 cells (AID 720679). The method in brief:
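HEK293 cells (2,000/well, medium with 10% dialyzed FBS) attached for 4-5 hr at 37C, received 23 nL compound and were incubated overnight at 37C, 5% CO2. Red fluorescence was then read at 540/590nm Ex/Em, referenced to Rose Bengal sodium.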

Results filed as inconclusive are left out. The source made the active and inactive calls. Unless noted, calls come from the whole dose curve; as a rule, active = well fitted curve in the direction sought with a large enough effect in the repeat runs; inconclusive = weak or mixed curves; inactive = no such curve, though single readings can be large; an effect the other way counts as inactive or inconclusive. Positions of bridges follow the written chain, without caps; N, C: chain ends. Non-standard residues stand in square brackets, D forms with d. Residues, ends and D or L forms follow the SMILES beside them. *: point of attachment. X2 = CC[C@H](C)CCCCC(=O)*; Dab = NCC[C@H](N)C(=O)O
Tags give direction and shape of the fitted curve or compound fluorescence and quenching.

Take `CC(O)[C@H]1CC[C@H]2[C@@H]3CC[C@@H]4C[C@@H](O)CC[C@]4(C)[C@H]3CC[C@]12C` (some centres not stated): the Potency entry in experiment [1], in experiment [2], in [3], in experiment [4], in experiment [5] and in experiment [6] was “inactive” each time. Further, the Potency result in [7], in experiment [8] and in [9] was “inactive” in each case.

As to `O=C(CCCCCCCCCCCCC1CCCC1)Nc1ccc(S(=O)(=O)c2ccc(NC(=O)CCCCCCCCCCCCC3CCCC3)cc2)cc1`, the Potency entry in experiment [1], in experiment [2], in experiment [3], in experiment [4], in experiment [5] and in experiment [6] was “inactive” each time. Besides, the Potency entry in [7], in experiment [8] and in [9] was “inactive” throughout.

For the molecule `CO[C@H]1C[C@@H]2CC[C@@H](C)[C@@](O)(O2)C(=O)C(=O)N2CCCC[C@H]2C(=O)O[C@H]([C@H](C)C[C@@H]2CC[C@@H](OCCO)[C@H](OC)C2)CC(=O)[C@H](C)/C=C(\C)[C@@H](O)[C@@H](OC)C(=O)[C@H](C)C[C@H](C)/C=C/C=C/C=C/1C`, the Potency result in experiment [1], in experiment [4], in experiment [6], in experiment [7], in experiment [8] and in experiment [9] was “inactive” in each case. For the same molecule, the Potency in experiment [2] is 21.1 µM (active); in experiment [3], 29.8 µM (active); in experiment [5], 21.1 µM (active).

Consider `CSc1nc2cc(Oc3cccc(Cl)c3Cl)c(Cl)cc2[nH]1`, for which the Potency entry in experiment [1], in experiment [6], in experiment [7], in experiment [8] and in experiment [9] was “inactive” each time. For the same molecule, the Potency is 10.6 µM (active) in experiment [2], 29.8 µM (active) in [3], 2.11 µM (active) in experiment [4] and 1.68 µM (active) in [5].

Take `CCCCCCOc1ccc(C(=N)N(CCCC)CCCC)c2ccccc12`: the Potency result in [1], in [6], in [7], in experiment [8] and in [9] was “inactive” each time. Also, the Potency is 21.1 µM (active) in experiment [2], 23.7 µM (active) in [3], 26.6 µM (active) in experiment [4] and 8.41 µM (active) in [5].

In the case of `CC(=O)O[C@H]1CC[C@@]2(C)C(=CC[C@H]3[C@@H]4CC[C@H](C(C)=O)[C@@]4(C)CC[C@@H]32)C1`, the Potency result in experiment [1], in [2], in [3], in experiment [4], in experiment [5] and in experiment [6] was “inactive” throughout. For the same molecule, the Potency result in [7], in experiment [8] and in experiment [9] was “inactive” throughout.

For the molecule `C=C1CC[C@@H]2[C@](C)(CO)[C@H](O)CC[C@@]2(C)[C@@H]1C/C=C1/C(=O)OC[C@H]1O`, the Potency entry in experiment [1], in experiment [2], in [3], in [4], in experiment [5] and in experiment [6] was “inactive” in each case. The Potency entry in [7], in experiment [8] and in [9] was “inactive” in each case.

For `CCOc1ccc(N=C(C)Nc2ccc(OCC)cc2)cc1`, the Potency result in experiment [1], in [2], in experiment [3], in experiment [4], in [5] and in [6] was “inactive” each time. The Potency entry in [7], in experiment [8] and in [9] was “inactive” each time.

With `C[C@H](O)[C@H](O)[C@H]1CNc2nc(N)[nH]c(=O)c2N1`, the Potency entry in experiment [1], in experiment [2], in experiment [3], in experiment [4], in [5] and in [6] was “inactive” in each case. Moreover, the Potency entry in experiment [7] and in experiment [9] was “inactive” in each case. Besides, the Potency in [8] is 12.6 µM [fluorescent] (active).

For `Nc1ncnc2c1ncn2CCOCP(=O)(O)O`, the Potency result in experiment [1], in [2], in [3], in experiment [4], in experiment [5] and in experiment [6] was “inactive” in each case. Also, the Potency result in experiment [7], in experiment [8] and in experiment [9] was “inactive” in each case.

On to `CC(=O)OCC(=O)[C@@]1(O)[C@H](C)C[C@H]2[C@@H]3C[C@H](F)C4=CC(=O)C=C[C@]4(C)[C@H]3[C@@H](O)C[C@@]21C`, for which the Potency result in experiment [1], in experiment [2], in experiment [3], in experiment [4], in [5] and in [6] was “inactive” in each case. Besides, the Potency entry in [7], in experiment [8] and in experiment [9] was “inactive” each time.

Turning to `CN[C@@H]1[C@H](O[C@H]2[C@H](O[C@H]3[C@H](O)[C@@H](O)[C@H](N=C(N)N)[C@@H](O)[C@@H]3N=C(N)N)O[C@@H](C)[C@]2(O)C=O)O[C@@H](CO)[C@H](O)[C@H]1O`, the Potency entry in experiment [1], in [2], in experiment [3], in experiment [4], in experiment [5] and in experiment [6] was “inactive” throughout. For the same molecule, the Potency entry in experiment [7], in experiment [8] and in [9] was “inactive” each time.

`CC[C@H](C)CCCCC(=O)N[C@@H](CCN)C(=O)N[C@H](C(=O)N[C@@H](CCN)C(=O)N[C@H]1CCNC(=O)[C@@H]([C@H](C)O)NC(=O)[C@H](CCN)NC(=O)[C@H](CCN)NC(=O)[C@H](CC(C)C)NC(=O)[C@@H](CC(C)C)NC(=O)[C@H](CCN)NC1=O)[C@@H](C)O` (X2-[Dab]T[Dab][Dab][Dab][dL]L[Dab][Dab][dT]; lactam 4-C): the Potency result in experiment [1], in experiment [2], in experiment [3], in experiment [4], in experiment [5] and in experiment [6] was “inactive” in each case. Further, the Potency result in [7], in experiment [8] and in experiment [9] was “inactive” each time.

As for `CCNC(=O)[C@@H]1CCCN1C(=O)[C@H](CCCN=C(N)N)NC(=O)[C@H](CC(C)C)NC(=O)[C@@H](Cc1c[nH]c2ccccc12)NC(=O)[C@H](Cc1ccc(O)cc1)NC(=O)[C@H](CO)NC(=O)[C@H](Cc1c[nH]c2ccccc12)NC(=O)[C@H](Cc1cnc[nH]1)NC(=O)[C@@H]1CCC(=O)N1`, the Potency entry in [1], in experiment [6], in experiment [7], in [8] and in experiment [9] was “inactive” each time. The Potency in experiment [2] was 8.41 µM (active); in [3], 8.41 µM (active); in experiment [4], 29.8 µM (active); in [5] it was 27.8 µM (active).

Consider `CC(=O)N[C@@H](CC(=O)N[C@@H](CCC(=O)O)C(=O)O)C(=O)O`, for which the Potency entry in [1], in experiment [2], in experiment [3], in experiment [4], in experiment [5] and in experiment [6] was “inactive” throughout. Moreover, the Potency result in [7], in experiment [8] and in [9] was “inactive” in each case.

Consider `CC(C)(C)NCC(O)CSc1nc(-c2ccc(C(N)=O)s2)cs1` (configuration not stated), for which the Potency entry in [1], in experiment [2], in [3], in [4], in experiment [6] and in [7] was “inactive” in each case. For the same molecule, the Potency result in [8] and in [9] was “inactive” throughout. Moreover, in experiment [5], the Potency was 13.3 µM (active).

Take `O=C(Cn1c(=O)sc2ccc(Cl)cc21)N1CCN(CCO)CC1`: the Potency result in experiment [1], in experiment [2], in [3], in experiment [4], in [5] and in [6] was “inactive” throughout. Further, the Potency result in [7], in experiment [8] and in [9] was “inactive” in each case.

On to `FCOC(C(F)(F)F)C(F)(F)F`, for which the Potency result in experiment [1], in experiment [2], in [3], in experiment [4], in [5] and in experiment [6] was “inactive” in each case. In addition, the Potency result in experiment [7], in experiment [8] and in [9] was “inactive” in each case.

For the origin of these results see PubChem BioAssay (Tox21).
